# The supplement of paper PMC12636033
# ± gives the standard deviation of the averaged measurements. The full ranking holds about 33,000 sequences; the median of “E-score (rank enrichment, -0.5 to 0.5)” is about -0.0075, and the highest 2% start at about 0.23. The sample holds the highest values, similar sequences and a random draw of the others, so the mix is not that of the screen.
# Tested on: WT Max(13-93) synthetic (M65Nle)
# Assay: PBM 8-mer E-score (E-score (rank enrichment, -0.5 to 0.5)); higher = stronger preferential binding
# Experimental: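 Protein binding microarray (universal PBM chip covering all 10-mers in fixed probe flanks) with chemically synthesized human Max(13-93) bHLH-LZ analogs (not full-length Max) bearing noncanonical residues (hArg, Tha, Aib, Nle at 65) and aromatic Cys staples. Read-out per 8-mer (and its reverse complement): E-score (rank-based enrichment, -0.5 to 0.5) and Z-score of median probe intensity.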
row,Sequence,PBM 8-mer E-score
1,GCTCGCCA,-0.0485 ± 0.054
2,CATTCGCG,0.0727 ± 0.022
3,AGCATGCC,0.12 ± 0.022
4,TCGGACCA,-0.114 ± 0.059
5,AAGGACAA,-0.103 ± 0.0038
6,ATATGTAC,0.0738 ± 0.0056
7,CAACATGG,0.171 ± 0.018
8,CGTGATTC,0.117 ± 0.036
9,CCATTTTA,0.0902 ± 0.15
10,AAAACATA,0.0863 ± 0.034
11,ATATTCTC,0.189 ± 0.055
12,GAATAACA,0.242 ± 0.094
13,GCACACGC,0.284 ± 0.051
14,ATATTACA,0.197 ± 0.017
15,AAAATATA,0.254 ± 0.032
16,AACATAGT,0.0321 ± 0.091
17,CAACTGCA,-9e-05 ± 0.065
18,CAACACGC,0.195 ± 0.0099
19,AGTAGCTA,0.178 ± 0.057
20,CTGATCCC,-0.00057 ± 0.1
21,CCGCGTAG,-0.0165 ± 0.042
22,ATGCACAC,0.239 ± 0.079

row,Sequence,PBM 8-mer E-score
1,ACGCGCGT,0.246 ± 0.012
2,ACATGAAT,0.245 ± 0.071
3,CAAATATA,0.137 ± 0.06
4,AACCAAGA,0.113 ± 0.036
5,CTACGGGA,0.0112 ± 0.028
6,AATATTAA,0.263 ± 0.014
7,AAAATCAA,0.0163 ± 0.098
8,AGTCACAT,0.251 ± 0.0014
9,AAACAAGT,0.0146 ± 0.12
10,CTGTAACA,0.044 ± 0.048
11,AGGAGATA,0.0677 ± 0.065
12,AGACCTCA,-0.0265 ± 0.028
13,CAGTGATG,0.0281 ± 0.13
14,AAAACATT,0.147 ± 0.033
15,AGGGTAGA,-0.0604 ± 0.015
16,ATGGTAAG,0.12 ± 0.15
17,CAAACAGC,0.244 ± 0.0038
18,CCGTGCCA,-0.0364 ± 0.14
19,GCTACTTA,0.0733 ± 0.061
20,GCTTTTCA,0.0385 ± 0.086
21,GATGCGTA,0.0564 ± 0.052
22,AAACCAGC,-0.182 ± 0.12

row,Sequence,PBM 8-mer E-score
1,AAAATTTG,0.027 ± 0.066
2,AGATAACG,0.256 ± 0.041
3,ACGTTATG,0.24 ± 0.0059
4,CATTTGAC,0.0512 ± 0.021
5,TGTTTTAA,0.115 ± 0.0028
6,AGCATGTG,0.295 ± 0.0053
7,CCTCAACG,-0.187 ± 0.062
8,AGGCGTCC,-0.0473 ± 0.0037
9,TACACAAA,0.0928 ± 0.018
10,ACCACGCC,0.0629 ± 0.16
11,CTGTAATA,0.0153 ± 0.064
12,CATGGTCC,0.0038 ± 0.074
13,ACATATAA,0.309 ± 0.078
14,AGCATGTC,0.157 ± 0.0017
15,CCACGTGA,0.4829 ± 0.002
16,CTGCTATC,-0.116 ± 0.021
17,ACAAATGT,0.277 ± 0.073
18,CATGTGTC,0.216 ± 0.053
19,ACGCACGA,0.143 ± 0.032
20,CATCTCAA,0.104 ± 0.017
21,ATGACAAA,0.261 ± 0.11
22,ACATGGTG,0.233 ± 0.045

row,Sequence,PBM 8-mer E-score
1,AAGCGTAG,-0.0452 ± 0.033
2,ACGTGTGA,0.192 ± 0.054
3,ACTAAGAC,-0.0588 ± 0.021
4,ATGTTAAG,0.107 ± 0.028
5,CGTTATCA,0.044 ± 0.015
6,CAGCGTAG,0.0168 ± 0.0028
7,CCGGCCAC,-0.164 ± 0.0042
8,ATTAATGA,0.264 ± 0.076
9,ACACCGCA,-0.148 ± 0.046
10,TGCGTTAA,-0.0126 ± 0.025
11,AATGCACT,0.143 ± 0.027
12,GCTCACGA,0.0957 ± 0.066
13,CGCTCGCC,-0.158 ± 0.02
14,ATAATTAC,0.232 ± 0.019
15,GCCTTGCC,-0.201 ± 0.024
16,ACATAAAG,0.197 ± 0.04
17,CAGGATAC,-0.144 ± 0.019
18,CTATGTAA,-0.0284 ± 0.05
19,GTATCATA,0.248 ± 0.1
20,GACGTGGA,-0.0291 ± 0.023
21,CAATAATG,0.0933 ± 0.042
22,ACGCGGAC,0.112 ± 0.0026

row,Sequence,PBM 8-mer E-score
1,CATATACC,-0.0092 ± 0.047
2,ATATAAAA,0.257 ± 0.14
3,CTAAGGAG,-0.143 ± 0.011
4,AATAACTA,0.125 ± 0.0044
5,CCCGCCCG,0.025 ± 0.078
6,CGTGTCTC,0.201 ± 0.035
7,ATATGGTA,0.241 ± 0.069
8,AAACACGA,0.19 ± 0.11
9,AATATTAG,0.152 ± 0.15
10,AAAGCATG,0.303 ± 0.017
11,GCGCGCCC,0.00746 ± 0.051
12,ATGTGAGA,0.231 ± 0.13
13,ATTAAAGC,0.133 ± 0.061
14,GGTGTAGA,0.0276 ± 0.032
15,ACTGTGTC,-0.00876 ± 0.03
16,AAGGCGTC,-0.0911 ± 0.022
17,AACAAATA,0.235 ± 0.039
18,CTAGCTCC,-0.117 ± 0.094
19,ATCGGCCA,-0.199 ± 0.054
20,AACGAAGC,-0.00685 ± 0.13
21,AGATACAT,0.245 ± 0.022
22,CGACGCAA,-0.157 ± 0.015
